Source: PubChem BioAssay
A selection: hits, their analogues and other compounds. The true share with any hit is near 0.87%.
FEN1 inhibitor: blocks human flap endonuclease 1 | AID 588795 | Recombinant FEN1 flap cleavage, fluorescence, 15 min | Potency, µM (series often up to 114 µM), for inactives: at the highest dose activity change, negative = inhibition, actives largely listed as inhibitors | P39748 | 390,000 tested, 0.35% active; note: nearly all actives have a fitted effect of over 65% in size
Target sequence (P39748 whole entry, looked up): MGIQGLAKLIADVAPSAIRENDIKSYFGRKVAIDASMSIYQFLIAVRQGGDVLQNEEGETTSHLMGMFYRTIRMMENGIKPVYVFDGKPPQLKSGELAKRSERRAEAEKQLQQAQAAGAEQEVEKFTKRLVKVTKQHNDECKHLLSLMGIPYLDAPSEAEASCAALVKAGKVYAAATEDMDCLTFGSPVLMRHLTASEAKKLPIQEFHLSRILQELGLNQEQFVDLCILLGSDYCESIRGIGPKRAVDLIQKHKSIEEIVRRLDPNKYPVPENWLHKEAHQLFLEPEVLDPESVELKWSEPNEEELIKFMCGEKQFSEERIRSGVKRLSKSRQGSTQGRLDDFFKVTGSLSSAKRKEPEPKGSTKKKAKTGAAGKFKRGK
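FEN1 at 10 nM, compound pretreatment for 15 min (room temperature), 50 nM final substrate to initiate; endpoint reads at 0 and 15 min; DMSO-only plates used as vehicle background.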
RECQ1 helicase: inhibitors of human RECQ1 DNA helicase; P46063; RECQ1 DNA unwinding, red fluorescence kinetic read; Potency, µM (doses to about 57.3 µM), for inactives: at the highest dose activity, negative = inhibition, usual class: inhibitors; 240,000 tested, 0.54% active; AID 2549;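 note: plate controls were vehicle for no effect and no enzyme for full effect; nearly all actives have a fitted effect of over 30% in size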
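RECQ1T1 50 nM; forked duplex (20 bp + 30-nt ss tails) 200 nM, ATP 2 mM final; pH 8.0, 2 mM MgCl2, 2.5 ug/ml poly(dI-dC); 15 min compound preincubation; discontinuous kinetic read over 2 h at RT.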
WRN inhibitor: inhibitors of human WRN helicase; Q14191; WRN helicase unwinding, fluorescent forked duplex, kinetic; Potency, µM (doses to about 114 µM), for inactives: at the highest dose activity change, negative = inhibition, actives largely listed as inhibitors; 360,000 tested, 0.46% active; AID 651768; note: nearly all actives have a fitted effect of over 55% in size
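Screening of the MLSMR collection measured strand separation of a quenched forked DNA duplex (100 nM) by 20 nM WRN with 2 mM ATP, all final. Compounds were preincubated with enzyme 15 min at room temperature.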
BLM helicase inh: inhibitors of human Bloom syndrome helicase BLM. recombinant BLM DNA unwinding, fluorescence dequenching. Potency, µM (titrated, usually from 56.1 µM), without a hit: top-dose activity change, negative = inhibition, usual class: inhibitors. 350,000 tested, 0.2% active. AID 2528;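 note: plate controls were vehicle for no effect and no enzyme for full effect; nearly all actives have a fitted effect of over 35% in size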
APE1 inh: blocks human APE1 abasic DNA cleavage | P27695 | recombinant APE1, TAMRA/BHQ-2 abasic DNA cleavage fluorescence | Potency, µM (highest dose often 65.8 µM), for the others: at the highest dose activity change, negative = inhibition, most hits filed as inhibitors | 350,000 tested, 0.35% active;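 note: plate controls were vehicle for no effect and reference inhibitor for full effect; nearly all actives have a fitted effect of over 55% in size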
Target sequence (P27695 whole entry, looked up): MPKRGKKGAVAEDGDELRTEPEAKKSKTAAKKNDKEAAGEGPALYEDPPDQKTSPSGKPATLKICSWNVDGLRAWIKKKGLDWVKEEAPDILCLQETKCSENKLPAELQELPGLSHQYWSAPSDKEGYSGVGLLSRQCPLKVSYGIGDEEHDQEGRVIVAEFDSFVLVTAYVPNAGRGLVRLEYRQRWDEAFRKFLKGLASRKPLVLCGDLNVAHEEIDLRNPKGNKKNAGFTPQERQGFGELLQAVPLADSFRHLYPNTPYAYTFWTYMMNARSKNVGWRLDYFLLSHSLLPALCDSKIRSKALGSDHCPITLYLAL
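Readout is kinetic fluorescence (ex 525, em 598 nm) from cleavage of 50 nM TAMRA/BHQ-2 THF abasic duplex by 0.75 nM APE1, compound added 15 min beforehand at RT.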
* marks the source's active call; other numbers are inactive results; i = inactive; ? = inconclusive; / = no result shown; ! = not active in a repeat; [ ] = remark or other dose. Calls come from the whole dose curve; as a rule, active = well fitted curve in the direction sought with a large enough effect; inconclusive = small, poorly fitted or top-dose-only effect, or another doubt; inactive = no such curve, though single readings can be large; an effect the other way counts as inactive or inconclusive. Unless noted, % is set by controls: 0 for no effect and ±100 for the full control effect; potency is the fitted concentration of half-maximal effect.

SMILES	FEN1 inhibitor	RECQ1 helicase	WRN inhibitor	BLM helicase inh	APE1 inh
COc1ccc(S(=O)(=O)N(C(=O)c2ccco2)c2cc3sc(=O)oc3c3ccccc23)cc1	-35%	-2%	45µM*	-3%	0%
O=C1/C(=C/c2ccco2)SC(=S)N1CCC(=O)N1CCCCC1CCO (centres undefined)	1%	/	56µM*	-15%	-14%
Fc1ccc(N=c2ssnc2Cl)c(F)c1	?	-1%	32µM*	-1%	1%
CCOC(=O)[C@H](CCc1ccccc1)N[C@@H](C)C(=O)N1CCC[C@@H]1C(=O)O	-2%	/	0%	/	28%
O=C(O)c1cc(O)c2c(c1)[C@@H]([C@H]1c3cc(C(=O)O)cc(O)c3C(=O)c3c(O[C@@H]4O[C@H](CO)[C@@H](O)[C@H](O)[C@H]4O)cccc31)c1cccc(O[C@@H]3O[C@H](CO)[C@@H](O)[C@H](O)[C@H]3O)c1C2=O	3.2µM*	/	3.2µM*	/	0.067µM*
NS(=O)(=O)c1cc2c(cc1Cl)N[C@@H](CC1CCCC1)NS2(=O)=O	/	-6%[25.9 µM]	/	0%[21.4 µM]	/
CCCOc1ccc(C2c3c(-c4ccccc4O)n[nH]c3C(=O)N2CCc2ccccc2)cc1OCC (centres undefined)	-12%	/	/	-5%	/
CCCC[n+]1c(/C=C/c2ccc(N(C)C)cc2)sc2ccccc21	50µM*	/	/	/	/
CNC(=O)c1nnsc1S(=O)(=O)c1ccc(Cl)cc1	-10%	7%	7.9µM*	0%	1%
O=C(COc1ccc(/C=C\[N+](=O)[O-])cc1)N1CCOCC1	20%	32µM*	-14%[11.6 µM]	0%	?
Cc1ccc2cc(/C=N/NC(=O)c3ccccc3O)c(Cl)nc2c1	-16%	-5%	50µM*	-21%	0%
COc1ccc(N2CC(NC(=O)c3ccc(S(=O)(=O)N4CCCCC4)cc3)CC2=O)cc1 (centres undefined)	14%	/	/	-1%	/
Cc1cccn2c(=O)c3cc(C#N)c(=NC(=O)c4ccccc4)n(Cc4ccco4)c3nc12	50µM*!	/	50µM*!	/	/
CNC(=O)c1nc(C)n(-c2ccc(Cl)cc2Cl)n1	-2%	-3%	79µM*	1%	-4%
CC1=CC2(O)OCCN(CCO)C2=CC1=O (centres undefined)	-8%	25µM*	-8%[11.6 µM]	?	?
CC(C)OC(=O)c1ccc(NCc2cc(O)ccc2O)cc1	4%	/	-11%	/	/
Cc1ccccc1N=Cc1cccc(O)c1O	50µM*	?	11µM*	-11%	?
O=C(O)CSc1ncnc2scc(-c3ccccc3)c12	-1%	-3%	0%	-8%	-1%
N#Cc1c(SCC(=O)Nc2cccc(C(F)(F)F)c2)sc2c(O)cc(=O)[nH]c12	25µM*	/	?	-3%	-1%
O=C1c2ccccc2-c2onc3ccc(NCCCn4ccnc4)c1c23	16µM*	28µM*	32µM*	35µM*	28µM*
Cn1c(=O)c(C(=O)COC(=O)c2cc(-c3ccco3)nc3ccccc23)c(N)n(CC2CC2)c1=O	/	32µM*	/	?	?
O=C(O)c1cc(-c2ccco2)nc2ccccc12	40µM*	-25%	?	-9%	25µM*
CCN(CC)c1ccc(C(=O)O)cc1	14%	-3%	-5%	-13%	4%
CCOC(=O)c1cc2c(=O)n3ccccc3nc2n(Cc2ccco2)c1=NC(=O)c1ccc(Br)cc1	35µM*	/	/	-2%	/
O=[N+]([O-])c1cc(CN2CCCC2)c2cccnc2c1O	40µM*	?	?	?	3.5µM*
SMILES	FEN1 inhibitor	RECQ1 helicase	WRN inhibitor	BLM helicase inh	APE1 inh
COc1cccc(N2CCN(C(=O)CN3C(=O)COc4ccc(S(=O)(=O)N5CCC(C)CC5)cc43)CC2)c1	0%	/	/	-5%	/
CCCc1cc(=O)oc2cc(C)c3c(-c4ccccc4)coc3c12	-1%	/	/	-4%	/
CCc1c(C)c2ccc(O)c(CN3CCN(c4cc(Cl)ccc4C)CC3)c2oc1=O	-3%	/	/	-5%	/
COC(=O)c1ccc2cc(OC)c(OC)cc2c1	/	/	-8%	/	/
Cc1ccc(/C=C/C(=O)c2cc(Br)ccc2OC(=O)c2ccco2)cc1	-15%	-6%	-6%	-15%	-9%
CC(N)(Cc1ccc(O)c(O)c1)C(=O)O (centres undefined)	/	3.2µM*	/	?	1.1µM*
COc1ccc(-c2noc(C3CCCN(C(=O)c4ccc(F)cc4)C3)n2)cc1 (centres undefined)	89µM*	/	12%	-3%	-7%
COc1cc2oc(-c3ccccc3)cc(=O)c2cc1OC	/	-6%	/	7%	-4%
Cc1ccc(C(=O)N2CCc3cc(CNC(=O)c4ccccc4F)ccc32)cc1	-4%	/	/	-3%	/
Cc1cc(C)n2cnnc2n1	-2%	5%	1%	1%	?
CCOC(=O)c1ccc(NC(=O)C(CC)Sc2nc3ncccc3[nH]2)cc1 (centres undefined)	9%	/	/	-8%	/
CNC(=O)C1CCC(Cn2c(=O)c3sccc3n(Cc3ccccc3)c2=O)CC1 (centres undefined)	1%	/	/	0%	/
COc1ccccc1NC(=O)Nc1ccnn1C1CCN(C(=O)c2cscn2)CC1	45µM*	/	5%	1%	61%
O=C1c2cccc3c(N4CCCCC4)ccc(c23)C(=O)N1c1cccc(O)c1	?	i	-10%	3%	-3%
CCC1=NN2C(=N)/C(=C\c3cccn3-c3ccc(Br)cc3)C(=O)N=C2S1	16µM*	-3%	2%	-5%	-2%
Cc1ccc(NC(=O)Cn2c(=O)n(CCC(=O)N3CCc4ccccc4C3)c(=O)c3ccccc32)c(C)c1	14%	/	/	-8%	/
COc1ccc(NC(=O)C2CCN(S(=O)(=O)c3cccc(-c4noc(C)n4)c3)CC2)cc1OC	2%	/	/	-4%	/
COc1cc2sc3cc(NCc4ccc(C)o4)ccc3c(=O)c2cc1OC	32µM*	/	-11%[11.6 µM]	/	-15%
CCCCCCC(=O)N(O)C1CC(=O)N(c2ccc(Cl)cc2)C1=O (centres undefined)	10%	0%	79µM*	-2%	-7%
Nc1cccc(/C=C/c2ccnc3ccccc23)c1	-15%	/	/	/	/
CN(C)c1ccc(C=c2c3cc(O)ccc3n3c2cc(-c2ccccc2)[n+]3C)cc1	7.9µM*	/	18µM*	/	/
CCC(=O)Nc1ccc2nc3c(=O)[nH]c(=S)[nH]c3nc2c1	50µM*	/	?	-28%	-38%
